Measured values published in article PMC7862700, “An all-to-all approach to the identification of sequence-specific readers for epigenetic DNA modifications on cytosine”.

Experiments:
Assay in all cases: DAPPL (digital affinity profiling via proximity ligation, sequencing); 10 mM Tris-HCl pH 7.5, 50 mM NaCl, 1 mM DTT, 4% glycerol, room temperature, 30 min; GST-TFs on glutathione beads, 16-mer random dsDNA library, 0.1% formaldehyde crosslink after washing; high values mean tight binding
FLI1 = target: T1, FLI1 (Homo sapiens, UniProt Q01543 1-452); conditions: protein: recombinant; tags: N-terminal GST; dsDNA, one strand shown
T1 sequence: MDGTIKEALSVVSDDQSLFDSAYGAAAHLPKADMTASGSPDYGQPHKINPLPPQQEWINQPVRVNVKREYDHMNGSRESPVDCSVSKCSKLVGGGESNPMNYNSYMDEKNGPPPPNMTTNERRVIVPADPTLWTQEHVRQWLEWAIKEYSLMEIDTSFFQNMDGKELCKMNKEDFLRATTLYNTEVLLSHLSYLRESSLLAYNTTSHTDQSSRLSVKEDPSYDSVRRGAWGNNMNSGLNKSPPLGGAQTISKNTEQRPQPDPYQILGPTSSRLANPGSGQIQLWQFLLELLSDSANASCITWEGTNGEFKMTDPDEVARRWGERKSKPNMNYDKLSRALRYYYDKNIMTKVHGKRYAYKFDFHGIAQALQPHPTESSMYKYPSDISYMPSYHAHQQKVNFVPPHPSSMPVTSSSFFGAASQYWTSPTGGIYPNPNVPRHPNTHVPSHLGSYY
Method in brief: (§1)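 Pools were built from human transcription factors expressed in yeast as GST fusions, captured on glutathione beads and DNA-barcoded, along with a tag-only sample. Incubation with 200 nmole of a 16-mer random double-stranded DNA library lasted 30 min at room temperature in Tris/NaCl/DTT/glycerol buffer, and was followed by washing, 0.1% formaldehyde crosslinking, proximity ligation, PCR amplification and Illumina NextSeq500 sequencing. Binding signal is the quotient of each hexamer's read frequency for a factor and its frequency for the tag-only sample.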

ELK1 = target: T2, ELK1 (Homo sapiens, UniProt P19419 1-428); conditions: protein: recombinant; tags: N-terminal GST; dsDNA, one strand shown
T2 sequence: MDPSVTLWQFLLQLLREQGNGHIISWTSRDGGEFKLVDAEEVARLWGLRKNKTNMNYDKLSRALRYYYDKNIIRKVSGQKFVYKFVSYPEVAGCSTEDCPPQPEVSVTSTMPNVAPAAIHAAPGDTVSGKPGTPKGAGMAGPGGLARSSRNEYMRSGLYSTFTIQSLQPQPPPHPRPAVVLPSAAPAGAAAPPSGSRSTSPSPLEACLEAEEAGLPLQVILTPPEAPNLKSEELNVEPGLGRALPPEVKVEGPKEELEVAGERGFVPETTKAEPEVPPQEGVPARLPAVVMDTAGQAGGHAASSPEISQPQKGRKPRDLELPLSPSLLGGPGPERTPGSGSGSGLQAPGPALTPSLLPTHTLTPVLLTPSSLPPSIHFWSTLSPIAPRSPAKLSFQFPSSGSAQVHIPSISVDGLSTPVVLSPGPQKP
Method in brief: as §1

GABPA = target: T3, GABPA (Homo sapiens, UniProt Q06546 1-454); conditions: protein: recombinant; tags: N-terminal GST; dsDNA, one strand shown
T3 sequence: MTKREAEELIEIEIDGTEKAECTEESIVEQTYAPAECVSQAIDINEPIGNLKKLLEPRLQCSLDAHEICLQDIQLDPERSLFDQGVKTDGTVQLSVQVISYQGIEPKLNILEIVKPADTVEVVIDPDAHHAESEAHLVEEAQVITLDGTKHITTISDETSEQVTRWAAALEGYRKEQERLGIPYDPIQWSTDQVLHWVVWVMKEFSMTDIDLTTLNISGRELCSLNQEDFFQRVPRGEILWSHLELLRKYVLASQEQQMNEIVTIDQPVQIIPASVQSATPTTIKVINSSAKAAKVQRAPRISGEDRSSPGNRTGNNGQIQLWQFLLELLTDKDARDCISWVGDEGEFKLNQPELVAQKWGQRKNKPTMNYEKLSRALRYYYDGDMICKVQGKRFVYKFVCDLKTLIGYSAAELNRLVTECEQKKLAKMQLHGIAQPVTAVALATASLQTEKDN
Method in brief: as §1

ERG = target: T4, ERG (Homo sapiens, UniProt P11308 1-479); conditions: protein: recombinant; tags: N-terminal GST; dsDNA, one strand shown
T4 sequence: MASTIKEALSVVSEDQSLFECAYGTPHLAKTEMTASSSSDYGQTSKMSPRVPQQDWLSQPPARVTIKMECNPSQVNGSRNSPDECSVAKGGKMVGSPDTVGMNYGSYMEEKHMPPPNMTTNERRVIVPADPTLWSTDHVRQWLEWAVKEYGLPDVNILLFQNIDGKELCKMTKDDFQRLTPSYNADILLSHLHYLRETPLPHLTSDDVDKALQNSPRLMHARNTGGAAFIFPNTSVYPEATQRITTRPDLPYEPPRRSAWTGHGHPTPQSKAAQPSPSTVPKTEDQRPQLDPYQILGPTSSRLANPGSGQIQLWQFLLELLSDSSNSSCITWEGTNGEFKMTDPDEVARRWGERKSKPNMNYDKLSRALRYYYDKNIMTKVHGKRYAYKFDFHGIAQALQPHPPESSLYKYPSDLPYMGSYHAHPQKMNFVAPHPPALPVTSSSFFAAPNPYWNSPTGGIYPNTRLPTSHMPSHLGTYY
Method in brief: as §1

ELF1 = ELF1 (Homo sapiens, UniProt P32519 1-619); conditions: protein: recombinant; tags: N-terminal GST; dsDNA, one strand shown
Chain of ELF1 (P32519 whole entry): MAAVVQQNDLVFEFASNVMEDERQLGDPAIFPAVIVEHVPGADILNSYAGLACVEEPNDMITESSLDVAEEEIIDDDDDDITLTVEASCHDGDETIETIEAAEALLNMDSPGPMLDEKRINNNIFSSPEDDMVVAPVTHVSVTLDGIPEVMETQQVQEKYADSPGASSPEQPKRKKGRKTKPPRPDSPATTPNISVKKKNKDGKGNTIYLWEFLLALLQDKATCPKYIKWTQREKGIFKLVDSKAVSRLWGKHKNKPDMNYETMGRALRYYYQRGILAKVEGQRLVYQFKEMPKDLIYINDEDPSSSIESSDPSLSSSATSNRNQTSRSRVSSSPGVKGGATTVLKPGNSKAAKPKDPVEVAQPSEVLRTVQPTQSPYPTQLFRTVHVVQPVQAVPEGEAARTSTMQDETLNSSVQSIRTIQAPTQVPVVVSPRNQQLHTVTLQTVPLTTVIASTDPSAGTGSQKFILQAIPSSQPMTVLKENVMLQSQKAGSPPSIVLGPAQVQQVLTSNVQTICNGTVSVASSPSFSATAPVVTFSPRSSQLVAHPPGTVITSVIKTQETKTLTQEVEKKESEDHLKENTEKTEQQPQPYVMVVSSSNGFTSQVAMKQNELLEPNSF
Method in brief: as §1

EHF = target: T5, EHF (Homo sapiens, UniProt Q9NZC4 1-300); conditions: protein: recombinant; tags: N-terminal GST; dsDNA, one strand shown
T5 sequence: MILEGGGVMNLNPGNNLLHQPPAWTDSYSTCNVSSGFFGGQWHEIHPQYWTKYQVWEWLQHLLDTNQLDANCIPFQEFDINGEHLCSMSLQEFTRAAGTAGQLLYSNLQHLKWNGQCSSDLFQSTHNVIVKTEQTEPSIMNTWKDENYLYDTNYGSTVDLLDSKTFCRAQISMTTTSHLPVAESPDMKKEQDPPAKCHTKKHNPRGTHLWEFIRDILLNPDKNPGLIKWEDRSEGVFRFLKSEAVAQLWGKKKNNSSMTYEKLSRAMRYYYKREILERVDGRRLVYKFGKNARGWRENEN
Method in brief: as §1

SPI1 = SPI1 (Homo sapiens, UniProt P17947 1-270); conditions: protein: recombinant; tags: N-terminal GST; dsDNA, one strand shown
Method in brief: as §1

SPIB = SPIB (Homo sapiens, UniProt Q01892 1-262); conditions: protein: recombinant; tags: N-terminal GST; dsDNA, one strand shown
Chain of SPIB (Q01892 whole entry): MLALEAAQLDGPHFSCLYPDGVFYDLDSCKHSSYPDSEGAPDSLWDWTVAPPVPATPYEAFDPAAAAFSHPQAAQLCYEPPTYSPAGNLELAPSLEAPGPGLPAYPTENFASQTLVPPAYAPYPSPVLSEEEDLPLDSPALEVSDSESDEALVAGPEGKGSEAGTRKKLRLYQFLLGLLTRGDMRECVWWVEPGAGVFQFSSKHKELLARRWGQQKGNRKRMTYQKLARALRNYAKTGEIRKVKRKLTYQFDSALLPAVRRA
Method in brief: as §1

ELK3 = target: T6, ELK3 (Homo sapiens, UniProt P41970 1-407); conditions: protein: recombinant; tags: N-terminal GST; dsDNA, one strand shown
T6 sequence: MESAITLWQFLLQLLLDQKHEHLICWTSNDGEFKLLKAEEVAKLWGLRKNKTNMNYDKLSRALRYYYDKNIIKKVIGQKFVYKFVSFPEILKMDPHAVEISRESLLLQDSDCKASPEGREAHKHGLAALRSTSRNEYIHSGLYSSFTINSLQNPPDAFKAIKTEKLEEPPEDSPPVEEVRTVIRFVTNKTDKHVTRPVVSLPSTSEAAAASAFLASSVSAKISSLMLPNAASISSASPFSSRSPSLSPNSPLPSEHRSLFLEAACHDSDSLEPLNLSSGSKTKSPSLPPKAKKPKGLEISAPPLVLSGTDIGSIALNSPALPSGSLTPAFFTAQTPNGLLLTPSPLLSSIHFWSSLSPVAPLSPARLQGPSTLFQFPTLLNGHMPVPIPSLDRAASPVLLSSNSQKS
Method in brief: as §1

FEV = target: T7, FEV (Homo sapiens, UniProt Q99581 1-238); conditions: protein: recombinant; tags: N-terminal GST; dsDNA, one strand shown
T7 sequence: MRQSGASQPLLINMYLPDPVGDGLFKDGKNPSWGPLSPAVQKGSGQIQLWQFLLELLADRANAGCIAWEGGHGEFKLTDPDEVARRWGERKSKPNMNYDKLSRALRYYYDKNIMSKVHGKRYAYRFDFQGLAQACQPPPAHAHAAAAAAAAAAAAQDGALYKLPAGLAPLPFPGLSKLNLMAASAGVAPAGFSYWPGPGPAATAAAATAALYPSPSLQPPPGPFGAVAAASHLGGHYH
Method in brief: as §1

ETV5 = ETV5 (Homo sapiens, UniProt P41161 1-510); conditions: protein: recombinant; tags: N-terminal GST; dsDNA, one strand shown
Chain of ETV5 (P41161 whole entry): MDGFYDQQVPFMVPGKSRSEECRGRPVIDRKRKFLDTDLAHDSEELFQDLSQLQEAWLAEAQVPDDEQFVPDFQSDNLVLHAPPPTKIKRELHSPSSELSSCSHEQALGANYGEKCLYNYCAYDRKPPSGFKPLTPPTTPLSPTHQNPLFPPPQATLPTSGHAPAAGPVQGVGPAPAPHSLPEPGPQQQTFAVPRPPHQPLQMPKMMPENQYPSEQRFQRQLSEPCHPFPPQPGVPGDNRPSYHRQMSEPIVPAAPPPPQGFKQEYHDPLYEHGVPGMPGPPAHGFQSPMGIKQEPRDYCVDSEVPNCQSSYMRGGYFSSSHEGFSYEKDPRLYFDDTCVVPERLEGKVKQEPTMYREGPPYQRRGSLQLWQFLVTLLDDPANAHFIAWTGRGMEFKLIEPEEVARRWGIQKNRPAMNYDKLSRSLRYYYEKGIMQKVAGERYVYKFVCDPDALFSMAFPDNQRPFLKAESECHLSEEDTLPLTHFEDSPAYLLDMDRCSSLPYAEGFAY
Method in brief: as §1

HSF1 = HSF1 (Homo sapiens, UniProt Q00613 1-529); conditions: protein: recombinant; tags: N-terminal GST; chain copies: 3; dsDNA, one strand shown
Chain of HSF1 (Q00613 whole entry): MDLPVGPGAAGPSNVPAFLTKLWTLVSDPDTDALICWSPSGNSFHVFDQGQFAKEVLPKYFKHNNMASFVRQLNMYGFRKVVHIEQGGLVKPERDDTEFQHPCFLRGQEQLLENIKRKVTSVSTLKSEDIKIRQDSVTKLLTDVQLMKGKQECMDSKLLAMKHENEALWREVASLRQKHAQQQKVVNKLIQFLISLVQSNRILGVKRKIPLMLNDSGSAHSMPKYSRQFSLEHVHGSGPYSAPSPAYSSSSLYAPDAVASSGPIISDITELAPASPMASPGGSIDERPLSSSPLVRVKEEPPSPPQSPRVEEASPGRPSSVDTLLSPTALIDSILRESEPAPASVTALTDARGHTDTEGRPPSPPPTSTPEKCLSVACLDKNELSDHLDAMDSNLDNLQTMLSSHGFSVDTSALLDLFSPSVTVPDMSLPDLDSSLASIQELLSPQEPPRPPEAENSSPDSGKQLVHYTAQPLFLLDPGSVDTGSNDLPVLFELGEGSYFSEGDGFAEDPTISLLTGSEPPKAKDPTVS
Method in brief: as §1

SPIC = target: T8, SPIC (Homo sapiens, UniProt Q8N5J4 1-248); conditions: protein: recombinant; tags: N-terminal GST; dsDNA, one strand shown
T8 sequence: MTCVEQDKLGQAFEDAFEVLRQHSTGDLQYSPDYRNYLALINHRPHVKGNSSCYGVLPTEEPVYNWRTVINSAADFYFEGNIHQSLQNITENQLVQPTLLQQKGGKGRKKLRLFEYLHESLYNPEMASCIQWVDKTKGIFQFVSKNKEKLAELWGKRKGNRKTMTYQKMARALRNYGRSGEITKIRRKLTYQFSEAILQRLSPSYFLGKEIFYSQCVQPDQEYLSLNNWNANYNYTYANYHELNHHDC
Method in brief: as §1

ELF4 = ELF4 (Homo sapiens, UniProt Q99607 1-663); conditions: protein: recombinant; tags: N-terminal GST; dsDNA, one strand shown
Chain of ELF4 (Q99607 whole entry): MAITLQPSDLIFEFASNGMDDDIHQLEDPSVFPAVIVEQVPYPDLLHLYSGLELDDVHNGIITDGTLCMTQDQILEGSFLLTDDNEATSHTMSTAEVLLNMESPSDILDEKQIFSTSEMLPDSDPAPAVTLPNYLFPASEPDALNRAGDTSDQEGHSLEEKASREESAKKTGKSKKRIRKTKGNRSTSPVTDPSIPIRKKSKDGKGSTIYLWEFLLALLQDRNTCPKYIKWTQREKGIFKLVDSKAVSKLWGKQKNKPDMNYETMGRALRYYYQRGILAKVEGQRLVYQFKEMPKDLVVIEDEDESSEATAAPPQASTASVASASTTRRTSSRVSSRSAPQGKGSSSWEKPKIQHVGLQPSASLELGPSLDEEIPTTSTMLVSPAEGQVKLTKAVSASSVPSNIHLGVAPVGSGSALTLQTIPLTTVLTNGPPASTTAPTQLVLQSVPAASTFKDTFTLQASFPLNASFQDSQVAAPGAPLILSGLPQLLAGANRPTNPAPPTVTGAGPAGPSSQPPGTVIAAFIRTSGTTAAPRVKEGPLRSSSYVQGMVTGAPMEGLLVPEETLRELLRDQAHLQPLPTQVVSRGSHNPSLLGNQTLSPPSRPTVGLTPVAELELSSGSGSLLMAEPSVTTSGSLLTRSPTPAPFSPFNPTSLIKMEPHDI
Method in brief: as §1

ELK4 = target: T9, ELK4 (Homo sapiens, UniProt P28324-2 1-405); conditions: protein: recombinant; tags: N-terminal GST; dsDNA, one strand shown
T9 sequence: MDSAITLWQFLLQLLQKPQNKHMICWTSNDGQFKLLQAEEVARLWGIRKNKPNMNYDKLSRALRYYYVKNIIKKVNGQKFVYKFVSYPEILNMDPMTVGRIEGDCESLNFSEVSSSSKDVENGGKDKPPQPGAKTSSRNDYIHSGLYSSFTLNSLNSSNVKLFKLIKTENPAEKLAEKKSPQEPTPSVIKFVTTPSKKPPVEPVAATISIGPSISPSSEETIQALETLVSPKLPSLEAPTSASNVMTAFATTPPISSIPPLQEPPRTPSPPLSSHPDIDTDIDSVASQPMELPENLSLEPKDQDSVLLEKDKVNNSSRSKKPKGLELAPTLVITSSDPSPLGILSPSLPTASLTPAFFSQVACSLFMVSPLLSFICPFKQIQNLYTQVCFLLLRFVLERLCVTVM
Method in brief: as §1

ETV2 = target: T10, ETV2 (Homo sapiens, UniProt O00321 1-342); conditions: protein: recombinant; tags: N-terminal GST; dsDNA, one strand shown
T10 sequence: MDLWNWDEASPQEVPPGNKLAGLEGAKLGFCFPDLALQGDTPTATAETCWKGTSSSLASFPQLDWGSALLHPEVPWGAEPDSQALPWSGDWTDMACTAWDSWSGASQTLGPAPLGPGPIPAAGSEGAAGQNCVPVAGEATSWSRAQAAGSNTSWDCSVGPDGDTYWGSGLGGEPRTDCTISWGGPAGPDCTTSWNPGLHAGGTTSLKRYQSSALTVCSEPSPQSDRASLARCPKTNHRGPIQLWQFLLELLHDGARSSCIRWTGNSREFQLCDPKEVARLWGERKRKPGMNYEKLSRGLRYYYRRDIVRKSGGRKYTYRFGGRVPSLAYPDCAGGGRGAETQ
Method in brief: as §1

ELF3 = target: T11, ELF3 (Homo sapiens, UniProt P78545 1-371); conditions: protein: recombinant; tags: N-terminal GST; dsDNA, one strand shown
T11 sequence: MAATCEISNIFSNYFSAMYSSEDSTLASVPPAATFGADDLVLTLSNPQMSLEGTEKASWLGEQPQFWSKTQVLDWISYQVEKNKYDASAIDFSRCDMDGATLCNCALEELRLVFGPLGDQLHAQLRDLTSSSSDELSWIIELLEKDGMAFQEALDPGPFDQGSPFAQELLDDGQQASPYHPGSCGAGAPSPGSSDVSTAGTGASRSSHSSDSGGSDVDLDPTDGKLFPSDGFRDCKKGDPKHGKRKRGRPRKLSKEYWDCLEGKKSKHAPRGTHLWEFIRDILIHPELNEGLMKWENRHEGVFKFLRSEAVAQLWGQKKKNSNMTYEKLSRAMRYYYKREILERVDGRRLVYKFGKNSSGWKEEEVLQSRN
Method in brief: as §1

CRX = CRX (Homo sapiens, UniProt O43186 1-299); conditions: protein: recombinant; tags: N-terminal GST; dsDNA, one strand shown
Chain of CRX (O43186 whole entry): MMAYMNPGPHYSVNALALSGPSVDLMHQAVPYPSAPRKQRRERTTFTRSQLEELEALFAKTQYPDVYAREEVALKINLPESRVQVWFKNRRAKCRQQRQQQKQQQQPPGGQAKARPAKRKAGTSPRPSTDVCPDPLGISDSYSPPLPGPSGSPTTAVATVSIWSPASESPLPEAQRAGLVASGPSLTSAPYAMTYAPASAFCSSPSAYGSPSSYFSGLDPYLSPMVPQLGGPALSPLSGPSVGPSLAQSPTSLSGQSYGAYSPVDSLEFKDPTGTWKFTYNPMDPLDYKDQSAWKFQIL
Method in brief: as §1

ETV1 = ETV1 (Homo sapiens, UniProt P50549 1-477); conditions: protein: recombinant; tags: N-terminal GST; dsDNA, one strand shown
Chain of ETV1 (P50549 whole entry): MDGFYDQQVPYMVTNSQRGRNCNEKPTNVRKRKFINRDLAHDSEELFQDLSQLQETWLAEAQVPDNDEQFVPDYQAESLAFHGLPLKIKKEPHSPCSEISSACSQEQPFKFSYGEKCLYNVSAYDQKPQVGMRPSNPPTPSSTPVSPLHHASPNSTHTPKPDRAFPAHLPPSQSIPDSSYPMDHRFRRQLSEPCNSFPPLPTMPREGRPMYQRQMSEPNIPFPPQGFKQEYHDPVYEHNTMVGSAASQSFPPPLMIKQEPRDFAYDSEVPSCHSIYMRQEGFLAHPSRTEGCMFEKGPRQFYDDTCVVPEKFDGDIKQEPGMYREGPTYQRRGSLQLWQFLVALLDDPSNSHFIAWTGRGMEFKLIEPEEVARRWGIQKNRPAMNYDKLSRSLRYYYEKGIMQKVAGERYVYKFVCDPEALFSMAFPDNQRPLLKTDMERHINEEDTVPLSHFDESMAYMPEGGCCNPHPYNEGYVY
Method in brief: as §1

Sequence: ACAAAT
- binding signal (FLI1): 1.09 fold enrichment (6-mer frequency, TF over GST control)
- binding signal (ELK1): 1.18 fold enrichment (6-mer frequency, TF over GST control)
- binding signal (GABPA): 1.12 fold enrichment (6-mer frequency, TF over GST control)
- binding signal (ERG): 1.15 fold enrichment (6-mer frequency, TF over GST control)
- binding signal (ELF1): 1.15 fold enrichment (6-mer frequency, TF over GST control)
- binding signal (EHF): 1.19 fold enrichment (6-mer frequency, TF over GST control)
- binding signal (SPI1): 1.17 fold enrichment (6-mer frequency, TF over GST control)
- binding signal (SPIB): 1.11 fold enrichment (6-mer frequency, TF over GST control)
- binding signal (ELK3): 1.14 fold enrichment (6-mer frequency, TF over GST control)
- binding signal (FEV): 1.16 fold enrichment (6-mer frequency, TF over GST control)
- binding signal (ETV5): 1.16 fold enrichment (6-mer frequency, TF over GST control)
- binding signal (HSF1): 1.17 fold enrichment (6-mer frequency, TF over GST control)
- binding signal (SPIC): 1.12 fold enrichment (6-mer frequency, TF over GST control)
- binding signal (ELF4): 1.18 fold enrichment (6-mer frequency, TF over GST control)
- binding signal (ELK4): 1.04 fold enrichment (6-mer frequency, TF over GST control)
- binding signal (ETV2): 1.16 fold enrichment (6-mer frequency, TF over GST control)
- binding signal (ELF3): 1.22 fold enrichment (6-mer frequency, TF over GST control)
- binding signal (CRX): 1.29 fold enrichment (6-mer frequency, TF over GST control)
- binding signal (ETV1): 1.15 fold enrichment (6-mer frequency, TF over GST control)
